Screening data as filed in PubChem.
FMDV antiviral – High Throughput Screening for Foot and Mouth Disease Virus Antivirals; 1.2% of 410,000 active; Potency, µM (highest dose often 57.9 µM), without a hit: at the highest dose activity change, negative = inhibition, most hits filed as inhibitors; FMDV antiviral cell-based qHTS; calls by dose curve; tested in HEK293T cells; further: read-out not given here; nearly all actives have a fitted effect of over 45% in size
Vaccinia Venus – qHTS for Stage-Specific Inhibitors of Vaccinia Orthopoxvirus: Venus Reporter Primary qHTS; Potency, µM (top dose mostly 36.5 µM), without a hit: at the top dose activity change, negative = inhibition, most hits filed as inhibitors; AID 720580, 2013; Vaccinia virus Venus reporter expression, fluorescence; 0.46% of 330,000 active; calls by dose curve; tested in A549 cells; further: nearly all actives have a fitted effect of over 30% in size
Lassa entry inh – qHTS for Inhibitors of binding or entry into cells for Lassa Virus | 1.2% of 300,000 active | Potency, µM (doses to about 37.9 µM), for the others: at the highest dose activity change, negative = inhibition, actives largely listed as inhibitors | Lassa virus pseudotype entry inhibition, cell reporter; calls by dose curve; tested in HEK293 cells; further: nearly all actives have a fitted effect of over 50% in size
Marburg entry inh – qHTS for inhibitors of binding or entry into cells for Marburg Virus. Marburg virus pseudotyped entry inhibition, cell reporter. Potency, µM (titrated, usually from 37.8 µM), for inactives: at the highest dose activity change, negative = inhibition, hits mostly inhibitors. 1.8% of 300,000 active. AID 540276, 2011; calls by dose curve; tested in HEK293 cells
Vaccinia mCherry – qHTS for Stage-Specific Inhibitors of Vaccinia Orthopoxvirus: mCherry Reporter Primary qHTS | Vaccinia virus mCherry reporter infection, fluorescence | Potency, µM (top dose mostly 36.5 µM), inactives show at the top dose activity change, negative = inhibition, most hits filed as inhibitors | 0.63% of 310,000 active; calls by dose curve; tested in A549 cells; further: nearly all actives have a fitted effect of over 35% in size
Sm TGR block – qHTS Assay for the Inhibitors of Schistosoma Mansoni Peroxiredoxins | AID 485364, 2010 | purified TGR, DTNB reduction, TNB absorbance 405 nm | Potency, µM (titrated, usually from 114 µM), for inactives: at the highest dose activity change, negative = inhibition, most hits filed as inhibitors | Schistosoma mansoni thioredoxin glutathione reductase (TGR), Q962Y6 | 3% of 360,000 active; active means well fitted inhibition curve with a large enough effect; inconclusive means small, poorly fitted or top-dose-only effect; inactive means no such curve, though single readings can be large or run the other way; further: nearly all actives have a fitted effect of over 60% in size
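Kinetic colorimetric format: TGR-catalysed, NADPH-driven DTNB reduction monitored via TNB absorbance. Enzyme dispensed at 20 nM; compound exposure 15 min at room temperature before reaction start.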
Numbers without * were called inactive; i = inactive; ? = inconclusive; / = no result given; ! = not confirmed by another sample; [ ] = remark or other dose. Shown are actives, neighbours in structure and some others; about 5.4% of the full set was active somewhere. On the % scale 0 is the no-effect control and ±100 the full control effect; potency means the concentration at half of the fitted maximal effect.

SMILES	FMDV antiviral	Vaccinia Venus	Lassa entry inh	Marburg entry inh	Vaccinia mCherry	Sm TGR block
O=C(NCc1ccco1)C1CC(c2ccccc2O)=NO1 (centres undefined)	14%	-25%	?	?	-21%	-13%
COc1ccc(C(C(C(=O)c2ccco2)N2CCOCC2)N2CCOCC2)cc1 (centres undefined)	27%	-19%	15%	3%	/	45µM*
O=C(CSc1nnc(Cc2cccs2)n1-c1ccccc1)NC1CCCCC1	7%	-22%	14µM*	-19%	i	3%
N#Cc1ccsc1NC(=O)CCc1ccccc1	67%	-22%	/	?	?	-29%
Cc1ccc(C)c(N(CC(=O)NCCSCc2ccco2)S(C)(=O)=O)c1	18%	-3%	-13%	-1%	-14%[1.46 µM]	20µM*
COc1cc2oc3ccccc3c2cc1N(CC(=O)N(C)C)S(=O)(=O)c1ccccc1	38%	-19%	?	?	/	-28%
N#CC(C#N)=C1C=CC=CN1/C(=C\c1ccccc1)C(=O)c1cccs1	?	/	5%	7%	/	0.28µM*
O=C(NCc1ccco1)c1cnn2c(C(F)(F)F)cc(-c3ccccc3)nc12	/	?	0%	?	-14%	?
CC(C)CC1C(=O)N(Cc2cn(CC3CCCCC3)nn2)CCS(=O)(=O)N1Cc1ccc(-c2ccncc2)cc1 (centres undefined)	-8%	-24%	14µM*	/	-11%	/
COc1ccc(CNC(=O)C(=O)NCC(c2ccco2)S(=O)(=O)c2cccs2)cc1 (centres undefined)	-25%	-16%	1%[46.1 µM]	/	-16%	18µM*
CO[C@@H]1c2cc(F)ccc2C(=CCCOC(=O)CC=Cc2ccccc2)[C@H]1C	/	/	/	-24%[14.2 µM]	/	/
CCc1ccccc1NC(=O)CCS(=O)(=O)c1ccc(Br)cc1	-22%	/	/	/	/	-22%
CCCCN(CC)C(=O)c1nn(C)c2c1CSc1ccccc1-2	1%	-6%	7%[46.1 µM]	3%[46.1 µM]	-12%	45µM*
COc1ccc(-c2noc(CCC(=O)N(C)c3cc(Cl)ccc3OC)n2)cc1	-22%	2%	-10%[46.1 µM]	-3%[46.1 µM]	-6%	4%
c1ccc(Cn2cnc3ccccc32)cc1	/	-17%	?	?	-13%	1%
CCOC(=O)C1=C(c2ccccc2)NC(=S)NC1c1ccc(Cl)c([N+](=O)[O-])c1 (centres undefined)	/	/	-18%	-32%	/	-8%
Cc1ccccc1NS(=O)(=O)c1cc(C(=O)NCc2ccco2)ccc1C	8%	?	1.6µM*	-7%	-22%	?
NC(=O)c1ccsc1N	/	/	/	/	/	6.3µM*
COc1ccc(N2CCN(C(c3cc(OC)ccc3OC)c3nnnn3Cc3ccco3)CC2)cc1 (centres undefined)	22%	-7%	?	10µM*!	-16%	-32%
CCC1CN(CC(=O)NC(c2ccccn2)C(F)(F)F)Cc2cc(OC)ccc2O1 (centres undefined)	-8%	4%	/	/	-12%	/
CC1(C)Cc2ccccc2C2=NNC(=O)C2=N1	?	28µM*	?	?	?	/
Cc1occc1-c1nc(-c2ccncc2)no1	65%	-10%	39%[14.3 µM]	13%	-18%	2%
Cc1nc2nc(C)n(CCN3CCOCC3)c(=O)c2c(-c2cccc([N+](=O)[O-])c2)c1C(=O)CCCCCCCCCCN1CCC(c2ccccc2)(c2ccccc2)CC1	25µM*	10µM*	?	0.5µM*	?	/
COc1ccc(CN2CCOc3ccc(CN4CCC(O)CC4)cc3C2)c(OC)c1OC	-6%	0%	/	/	i	/
NC1=NC(=Nc2ccc(Br)cc2)c2ccccc21	4%	?	?	7.1µM*	?	0%
SMILES	FMDV antiviral	Vaccinia Venus	Lassa entry inh	Marburg entry inh	Vaccinia mCherry	Sm TGR block
CC(=O)Nc1ccccc1-c1nc(CNC(=O)c2ccc(-n3cccn3)cc2)c(C)o1	9%	1%	/	/	-13%	/
Cn1c(=O)[nH]c(=O)c2c1nc(Br)n2CCOc1ccccc1	18µM*	/	8%	8%	/	-18%
Cc1nc2nncn2c(NCc2ccc(Cl)cc2)c1C	-15%	-24%	-3%[46.1 µM]	?	-28%	-2%
Cc1ccc2oc(C(=O)NCC(c3ccc(Cl)cc3)N3CCOCC3)c(C)c2c1 (centres undefined)	?	-13%	-19%[46.1 µM]	?	-15%	6%
COC[C@H]1O[C@@H](c2c(OC)cc(OC)cc2OC)[C@H](OC)[C@@H](OC)[C@H]1OC	/	/	/	-10%[14.2 µM]	/	/
Cc1nn2c(=O)cc(COC(=O)c3ccccc3NC(=O)c3ccccc3C)nc2s1	15%	-2%	14%[46.1 µM]	/	-5%	-8%
O=C(CN1C(=O)c2ccccc2C1=O)Nc1sc2c(c1C(=O)NCc1ccco1)CCCC2	-5%	-2%	1%	7%[46.1 µM]	-15%	-20%
Cc1cc(C)c(NC(=O)c2ccc3nccnc3c2)c(C)c1	3%	7%	4%	0%[46.1 µM]	-5%	1%
CCCn1c(=O)n(-c2ccccc2Cl)c(=O)c2sc3ccccc3c21	-28%	-3%	7%[46.1 µM]	23%[46.1 µM]	-5%	?
CC(=O)N(Cc1cc2c(C)cc(C)cc2[nH]c1=O)C1CCCCC1	-19%	?	-22%	?	/	2%
CO[C@H]1[C@H](NC(=O)c2ccsc2)c2ccccc2C12CCN(Cc1cccc3ncccc13)CC2	-17%	-4%	/	/	-13%	/
Cc1cc(NC(=O)c2coc(=O)c(Br)c2)ccc1C(C)C	1µM*	-2%	2%	?	-7%	-1%
COc1ccc(C=C(C(=O)c2ccccc2)C(=O)c2ccccc2)cc1	6%	-5%	/	/	i	/
Cc1ccnc(NC(c2ccccn2)c2c(C)[nH]c3ccccc23)c1 (centres undefined)	-23%	-5%	-6%	-12%[46.1 µM]	-9%	0.28µM*
Cc1nc(C)c(-c2ccc(SCc3cccc(F)c3)nn2)s1	15%	/	/	/	/	-15%
Cc1ccc(NC(=O)/C=C/c2ccc(S(=O)(=O)N3CCOCC3)cc2)cc1S(=O)(=O)N(C)C	35µM*	?	?	?	?	/
CCS(=O)(=O)c1ncc(Cl)c(C(=O)N(Cc2ccccc2)c2ccc(OC)cc2)n1	11µM*	-23%[7.34 µM]	?	?	-27%[7.34 µM]	40µM*
CCOCCCn1c(=N)c(C(=O)NC(C)c2ccccc2)cc2c(=O)n3cccc(C)c3nc21 (centres undefined)	?	-20%	-11%[46.1 µM]	?	-12%	0%
COC(=O)N/N=C/c1ccc(OS(=O)(=O)c2ccc(C)cc2)c(OC)c1	-4%	-7%	7.9µM*	6%[46.1 µM]	-15%	10%
CCOC(=O)c1c2c(n(C3CCCCC3)c1CN(C)C)CC(Br)=C(OC)C2	/	/	/	10µM*	/	/
CCOC(=O)c1c(NC(=O)c2nc(S(C)(=O)=O)ncc2Cl)sc(C(C)=O)c1C	?	-15%[7.34 µM]	-15%[46.1 µM]	3%[46.1 µM]	-11%[7.34 µM]	2.2µM*
Cc1oc(-c2ccc(Cl)cc2)nc1CS(=O)CC(=O)NCc1ccc(Cl)cc1 (centres undefined)	-23%	-7%	-5%[46.1 µM]	?	-11%	?
COc1cccc(C(=O)Nc2ccc3c(c2)CCCN3C(=O)c2cccs2)c1OC	-15%	-14%	?	/	-7%	3%
